Measured values: PubChem BioAssay (NCATS)
Inconclusive results are not listed. Activity calls are given as the source filed them. Calls come from the whole dose curve; as a rule, active = well fitted cell-killing curve with a large enough effect; inconclusive = small, poorly fitted or top-dose-only effect, or effect the other way; inactive = flat fitted curve, though single readings scatter. *1 amine or outer side, *2 acyl side, *3 side chain or, on linkers, in order; H or OH if unused. Where a SMILES comes first, the peptide text is derived from it. [ ]: non-standard residue; d: D form. X4 = CC(C)=CCc1cc(C(O)C(N[*:1])C(=O)[*:2])ccc1O

What was measured:
Assay in all cases: Primary qHTS to identify gynecologic anti-cancer compounds using libraries of approved drugs and bioactive compounds (AID 1345084); note: nearly all actives have a fitted effect of over 55% in size
Conditions in all cases: Gynecologic cancer cell panel viability, ATPlite luminescence, 48 h; series mostly up to 57.5 µM
[1] = tested on: PA-1
Procedure, shortened: (§1)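 Luminescence from the ATPlite ATP-monitoring reagent indicates viable cell number; lower signal means cytotoxicity. Cells received compound 16 h after seeding and were exposed for 48 h across five concentrations.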

[2] = tested on: SKOV3
Procedure, shortened: as §1

[3] = tested on: Tov-21-G
Procedure, shortened: as §1

[4] = tested on: Tov112D
Procedure, shortened: as §1
% is set by controls: 0 for no effect and ±100 for the full control effect.

C[C@@H]1O[C@@H](OC[C@H]2O[C@@H](Oc3cc(O)cc4c3C(=O)C(O)(Cc3ccc(O)cc3)O4)[C@H](O)[C@@H](O)[C@@H]2O)[C@H](O)[C@H](O)[C@H]1O (some centres undefined)
inactive: Potency [1] | Potency [2] | Potency [3] | Potency [4]

C=C1C(=O)OC2CC3(C)C(CC12)C(C)=CC(O)C3OC(C)=O (centres undefined)
inactive: Potency [1] | Potency [2] | Potency [3] | Potency [4]

CC(C)=CCc1cc(C(O)C2NC(=O)CNC(=O)C(Cc3c[nH]c4ccccc34)NC(=O)C3CCCN3C(=O)CNC(=O)C(C(C)C)NC(=O)CNC2=O)ccc1O (centres undefined) (cyclo(G[X4]GVGPW); configuration not given here)
inactive: activity change, negative = cytotoxicity [1] -1.16% [at 11.6 µM] | activity change, negative = cytotoxicity [2] 0% [at 11.6 µM] | activity change, negative = cytotoxicity [3] -4.16% [at 11.6 µM] | activity change, negative = cytotoxicity [4] -6.73% [at 11.6 µM]

Cc1c2cc(c(C(=O)O)c1C)OC1OC(C(O)C(O)C1O)C(O)C(O)C1OC(O2)C(O)C(O)C1O (centres undefined)
inactive: Potency [1] | Potency [2] | Potency [3] | Potency [4]

CC1CC[C@]2(C(=O)O)CC[C@]3(C(=O)O)C(=CCC4[C@@]5(C)CC[C@H](O[C@@H]6O[C@H](CO)[C@@H](O)[C@H](O)[C@H]6O)C(C)(C)C5CC[C@]43C)C2C1C (some centres undefined)
inactive: Potency [1] | Potency [2] | Potency [3] | Potency [4]

COc1cc2c(c(OC)c1CC=C(C)C)C[C@H](c1ccc(O)cc1O)CO2
inactive: Potency [1] | Potency [2] | Potency [3] | Potency [4]

CC1OC(OC2C(C)OC(OC3C(O)C(CO)OC(O[C@H]4CC[C@@]5(C)C(CC[C@]6(C)C5CC=C5C7[C@@H](C)[C@H](C)CC[C@]7(C(=O)O)CC[C@]56C(=O)O)C4(C)C)C3O)C(O)C2O)C(O)C(O)C1O (some centres undefined)
inactive: activity change, negative = cytotoxicity [1] -0.273% [at 11.6 µM] | activity change, negative = cytotoxicity [2] -6.75% [at 11.6 µM] | activity change, negative = cytotoxicity [3] -0.483% [at 11.6 µM] | activity change, negative = cytotoxicity [4] 2.5% [at 11.6 µM]

CC(C)CC1NC(=O)C(C)NC(=O)C(CC(C)C)OC(=O)CCCNC1=O (centres undefined)
inactive: Potency [1] | Potency [2] | Potency [3] | Potency [4]

C=CC(=O)N1CCN(C(=O)CNc2cc(I)c(Cl)cc2O)CC1
inactive: Potency [1] | Potency [2] | Potency [3] | Potency [4]

C=CC(C)(O)CC[C@H]1C(=C)CCC2[C@](C)(C(=O)O)CCC[C@@]21C (some centres undefined)
inactive: Potency [1] | Potency [2] | Potency [3] | Potency [4]

CC1(C)C2CC=C(COC3OC(COC4OCC(O)(CO)C4O)C(O)C(O)C3O)C1C2 (centres undefined)
inactive: Potency [1] | Potency [2] | Potency [3] | Potency [4]

C=C1CCC2C(C)(C(=O)O)CCCC2(C)C1CCC(C)CC(=O)O (centres undefined)
inactive: Potency [1] | Potency [2] | Potency [3] | Potency [4]

OC[C@H]1O[C@@H](OC(CCCCc2ccc(O)cc2)CCc2ccc(O)cc2)[C@H](O)[C@@H](O)[C@@H]1O (some centres undefined)
inactive: Potency [1] | Potency [2] | Potency [3] | Potency [4]

CC(CO)C1CCC2(C)CC3C(CO)CC(O)C3C(C)(O)C/C=C/12 (centres undefined)
inactive: Potency [1] | Potency [2] | Potency [3] | Potency [4]

Cn1cc(-c2ccc3nnc(Sc4ccc5nn(C)cc5c4)n3n2)cn1
inactive: Potency [1] | Potency [2] | Potency [3] | Potency [4]

C=CC(C)(O)CC/C=C(\C)C(=O)OC1C(O)C(CO)OC(OC(=O)C23CCC(C)(C)CC2C2=CCC4C5(C)CCC(OC6OC(COC7OCC(OC(C)=O)C(O)C7OC7OC(COC(C)=O)C(O)C(O)C7O)C(O)C(O)C6O)C(C)(C)C5CCC4(C)C2(C)C(O)C3O)C1OC1OCC(OC2OCC(O)C(OC3OCC(O)C(O)C3O)C2O)C(O)C1O (centres undefined)
inactive: activity change, negative = cytotoxicity [1] -0.479% [at 6.55 µM] | activity change, negative = cytotoxicity [2] 20.9% [at 6.55 µM] | activity change, negative = cytotoxicity [3] 0.14% [at 6.55 µM] | activity change, negative = cytotoxicity [4] -2.19% [at 6.55 µM]

C[C@H]1O[C@@H](O[C@H]2CC[C@@]3(C)C(CC[C@]4(C)C3CC=C3C5CC(C)(C)CC[C@]5(C(=O)O)CC[C@]34C(=O)O)C2(C)C)[C@H](O)[C@@H](O)[C@@H]1O (some centres undefined)
inactive: Potency [1] | Potency [2] | Potency [3] | Potency [4]

O=C(OC1C=C(CO)C2C(OC3OC(CO)C(O)C(O)C3O)OC=CC12)c1ccc(O)cc1 (centres undefined)
inactive: Potency [1] | Potency [2] | Potency [3] | Potency [4]

C=CC1(C)C=C2C(=O)OC(=O)C3=C(CCCC3(C)C)C2(O)CC1 (centres undefined)
inactive: Potency [1] | Potency [2] | Potency [3] | Potency [4]

CC1CC(=O)C2=C(CCC3(O)C(O)c4c(O)cccc4C(=O)C23O)C1 (centres undefined)
inactive: Potency [1] | Potency [2] | Potency [3] | Potency [4]

O=C(COc1cccc2c(=O)[nH]ccc12)c1ccccc1
inactive: Potency [1] | Potency [2] | Potency [3] | Potency [4]
